Results filed as inconclusive are left out. A number with no mark means an inactive call. Calls follow the shape of the dose curve; as a rule, active = well fitted inhibition curve with a large enough effect in the signal ratio in the repeat runs (not every such curve was filed as active); inconclusive = weak or mixed curves; inactive = flat fitted curve, though single readings scatter; the % refers to the signal ratio.
% is scaled to controls: 0 for no effect and ±100 for the full control effect.

Progesterone receptor (Homo sapiens), sequence (P06401 whole entry, looked up): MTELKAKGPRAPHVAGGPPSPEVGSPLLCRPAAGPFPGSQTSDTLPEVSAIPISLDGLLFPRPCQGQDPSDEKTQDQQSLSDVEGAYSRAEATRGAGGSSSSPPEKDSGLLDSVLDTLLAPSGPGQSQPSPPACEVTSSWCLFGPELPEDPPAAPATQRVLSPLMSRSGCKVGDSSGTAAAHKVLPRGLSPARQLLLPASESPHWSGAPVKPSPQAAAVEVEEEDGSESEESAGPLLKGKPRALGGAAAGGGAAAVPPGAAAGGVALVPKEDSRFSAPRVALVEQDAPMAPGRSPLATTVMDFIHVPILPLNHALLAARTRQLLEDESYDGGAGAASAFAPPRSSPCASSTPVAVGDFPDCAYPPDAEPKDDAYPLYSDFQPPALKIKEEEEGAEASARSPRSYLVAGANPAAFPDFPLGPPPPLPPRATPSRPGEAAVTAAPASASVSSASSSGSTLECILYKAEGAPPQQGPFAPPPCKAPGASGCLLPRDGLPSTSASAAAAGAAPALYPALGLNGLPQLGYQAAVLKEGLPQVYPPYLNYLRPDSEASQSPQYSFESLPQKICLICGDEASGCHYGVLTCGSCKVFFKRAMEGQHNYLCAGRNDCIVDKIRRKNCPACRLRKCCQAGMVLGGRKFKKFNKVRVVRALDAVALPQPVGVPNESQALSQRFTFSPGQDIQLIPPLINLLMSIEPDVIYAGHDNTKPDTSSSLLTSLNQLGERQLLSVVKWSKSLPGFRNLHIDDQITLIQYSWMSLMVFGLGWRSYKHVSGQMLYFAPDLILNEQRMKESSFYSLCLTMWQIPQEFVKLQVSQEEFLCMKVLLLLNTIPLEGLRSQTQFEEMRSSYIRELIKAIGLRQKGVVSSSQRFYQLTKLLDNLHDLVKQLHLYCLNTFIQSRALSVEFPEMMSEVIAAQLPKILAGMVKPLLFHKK

The test has as its target Progesterone receptor (Homo sapiens) (UniProt P06401). The experiment in a line: qHTS assay to identify small molecule antagonists of the progesterone receptor (PR) signaling pathway (AID 1346795). The note with it: PR-UAS-bla HEK293T, beta-lactamase FRET ratio, 16 h; series mostly up to 92.4 µM; activity change, negative = inhibition: at the top concentration. A digest of the protocol:
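Stimulus R5020 at 1 nM final; cells HEK293T PR-UAS-bla; medium with 2% charcoal-stripped FBS; compound exposure 16 hr at 37C, 5% CO2; detection by FRET beta-lactamase substrate, 2 hr, room temperature.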
(In general: In qHTS, concentration-response curves come from the screen itself.)
As to `Cc1ccccc1N=C(N)N=C(N)N`, the “activity change, negative = inhibition” value was 9.31%. For `FB(F)F`, the “activity change, negative = inhibition” value is -1.93%. To `CCCC(=O)O[C@]1(C(=O)CC)CC[C@H]2[C@@H]3CCC4=CC(=O)CC[C@]4(C)[C@H]3[C@@H](O)C[C@@]21C` belongs 1.55% [at 42.5 µM]; to `CCO[Si](OCC)(OCC)c1ccccc1`, 11.7%.

On to `Cc1cccc(C)c1NC(=O)CC12CCCN1CCC2`, for which the “activity change, negative = inhibition” value was 0.485% [at 42.5 µM]. In the case of `O=S(=O)(O)c1cc(O)c(O)c(S(=O)(=O)O)c1`, the “activity change, negative = inhibition” value was 9.8%. Turning to `CC(C)C1CCC(O)CC1` (stereo not drawn), the “activity change, negative = inhibition” value is 3.16%.

Consider `CC1=NN(c2cc(S(=O)(=O)O)ccc2Cl)C(=O)C1N=Nc1ccccc1` (stereo not drawn), for which the “activity change, negative = inhibition” value is 9.35%.

As to `CC12CCC(C(=O)C1=O)C2(C)C` (stereo not drawn), the “activity change, negative = inhibition” value is 3.3%. Regarding `C=CN1CCCCCC1=O`, the “activity change, negative = inhibition” value was 14.9%. For the molecule `CCCCCCCCCCCCCCCCCCO`, the “activity change, negative = inhibition” value is 2.4% [at 42.5 µM]. For `CC(C)C(=O)OC(=O)C(C)C` the value was 3.92%.

Turning to `[O-][n+]1cccc(CO)c1`, the “activity change, negative = inhibition” value is 2.32% [at 42.5 µM]. Consider `CCCCCC(=O)OCCc1ccccc1`, for which the “activity change, negative = inhibition” value is 6.96%. For `CC(=O)NC(=O)c1ccccc1O`, the “activity change, negative = inhibition” value was 6.06% [at 42.5 µM]. In the case of `COc1cc(C(=O)OC(COCCC(C)C)CN2CCOCC2)cc(OC)c1OC` (stereo not drawn), the “activity change, negative = inhibition” value is 11.9% [at 42.5 µM]. For `CO[Si](C)(OC)c1ccccc1` the value was -17.4%; for `C=COC(=O)C(C)(CC)CCC(C)C` (stereo not drawn), 4.69%.

Regarding `C=C[Si](OC(C)=O)(OC(C)=O)OC(C)=O`, the “activity change, negative = inhibition” value is -23.3%. Consider `COc1c(N2CCNC(C)C2)c(F)cc2c(=O)c(C(=O)O)cn(C3CC3)c12` (stereo not drawn), for which the “activity change, negative = inhibition” value is 11.8% [at 42.5 µM]. Turning to `CC1(C)OC[C@@H](COC(=O)CCc2ccc(OC[C@@H](O)CNCCNC(=O)N3CCOCC3)cc2)O1`, the “activity change, negative = inhibition” value was 11.6% [at 42.5 µM]. To `C=CC(C)(CCC=C(C)C)OC(=O)CC` (stereo not drawn) belongs -1.34%; to `c1ccc(Cc2ccccc2)cc1`, 1.43%.

As for `CC(C)(C#N)Nc1nc(Cl)nc(NC2CC2)n1`, the “activity change, negative = inhibition” value was -3.23%. On to `C=C(C)C(=O)OCC1CCCO1` (stereo not drawn), for which the “activity change, negative = inhibition” value was 7.27%. Regarding `CC(=O)Nc1ccc(OCC(O)CNC(C)C)cc1` (stereo not drawn), the “activity change, negative = inhibition” value is 9.34% [at 42.5 µM]. To `CN(C)[C@@H]1C(=O)C(C(=O)NCN2CCCC2)=C(O)[C@@]2(O)C(=O)C3=C(O)c4c(O)cccc4[C@@](C)(O)C3C[C@@H]12` (stereo partly drawn) belongs 4.26% [at 42.5 µM]. On to `COc1cc(C(=O)NCc2ccc(OCCN(C)C)cc2)cc(OC)c1OC`, for which the “activity change, negative = inhibition” value was 1.34% [at 42.5 µM].

In the case of `CCCC(C)C(=O)OCC` (stereo not drawn), the “activity change, negative = inhibition” value was 1.04%. Regarding `CCCCOC(=O)CCC(C)=O`, the “activity change, negative = inhibition” value is 0.809%. With `CC(C#N)(CCC(=O)O)N=NC(C)(C#N)CCC(=O)O` (stereo not drawn), the “activity change, negative = inhibition” value was 7.32%. Consider `O=S(=O)(O)c1cccc2ccccc12`, for which the “activity change, negative = inhibition” value is 14.9%. To `CN(C)C(=O)Oc1cccc([N+](C)(C)C)c1` belongs 0.259% [at 42.5 µM]; to `CC(=O)N[C@H]1[C@H]([C@H](O)[C@H](O)CO)OC(C(=O)O)=C[C@@H]1N=C(N)N`, 5.91% [at 42.5 µM]; to `CCN[C@@H]1C[C@H](N)[C@@H](OC2OC(CN)=CCC2N)[C@H](O)[C@H]1O[C@H]1OC[C@](C)(O)[C@H](NC)[C@H]1O` (stereo partly drawn), 9.29% [at 0.348 µM]. As for `C=CC(=O)OCCCl`, the “activity change, negative = inhibition” value was -7.62%.

On to `CCCc1nn(C)c2c(=O)[nH]c(-c3cc(S(=O)(=O)N4CCN(C)CC4)ccc3OCC)nc12`, for which the “activity change, negative = inhibition” value is 0.566% [at 42.5 µM]. Take `C[N+]12CCC(CC1)C(OC(=O)C(O)(c1ccccc1)c1ccccc1)C2` (stereo not drawn): the “activity change, negative = inhibition” value is 4.48% [at 42.5 µM].

Source of the values: PubChem BioAssay (Tox21).
